This note sets out measurements from PubChem BioAssay (NCI).

Each structure is given as a SMILES string. Compounds without any hit were thinned out: in the full panel of roughly 79,000, 15% have a hit. Values without a mark were called inactive. Calls of active or inactive are those of the source. No stated cut-off is given here; in the data, active means growth inhibition above about 70%; inactive means the rest.

Assay [1] is described as follows: NCI Yeast Anticancer Drug Screen. Data for the rad50 strain (AID 155).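 Further: 0% = growth of vehicle-only cultures of the same strain.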 The note with it: S. cerevisiae rad50 strain growth inhibition; at 50.0 µM; stronger effect = higher value. The procedure, abridged: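 Vehicle-treated cultures provide the reference for the growth inhibition reported for compound-exposed, repair-deficient yeast.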
Assay [2] is described as follows: NCI Yeast Anticancer Drug Screen. Data for the mec2-1 strain (AID 157). Particulars: S. cerevisiae mec2-1 strain, at 50.0 µM, stronger effect = higher value. The procedure, abridged: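 Each compound was tested on mec2-1 yeast, a strain altered in DNA damage repair or cell cycle control. Growth inhibition is reported relative to vehicle.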
Assay [3] in a line: NCI Yeast Anticancer Drug Screen. Data for the sgs1 mgt1 strain (AID 161).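 Further: 0% = growth of cultures given vehicle only.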 The note with it: S. cerevisiae sgs1 mgt1 strain, at 50.0 µM, stronger effect = higher value. The procedure, abridged: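 Read-out: growth inhibition vs vehicle controls. Cells: mutant yeast strain deficient in DNA damage repair.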
The nature of assay [4]: NCI Yeast Anticancer Drug Screen. Data for the cln2 rad14 strain (AID 165).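 Further: 0% = growth equal to vehicle treated cultures.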 Particulars: S. cerevisiae cln2 rad14 strain, at 50.0 µM, stronger effect = higher value. The method, boiled down: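 Test compounds were added to cln2 rad14 yeast cultures; inhibition of growth was then determined by comparison with vehicle treatment.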
Assay [5] in a line: NCI Yeast Anticancer Drug Screen. Data for the bub3 strain (AID 167). Particulars: S. cerevisiae bub3 mutant strain, at 50.0 µM, stronger effect = higher value. The procedure, abridged:
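Mutant yeast screening strain plus compound; vehicle-treated cultures serve as the 0% inhibition reference.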

Assay [6] in a line: NCI Yeast Anticancer Drug Screen. Data for the mlh1 rad18 strain (AID 175). The note with it: S. cerevisiae mlh1 rad18 strain growth inhibition; at 50.0 µM; stronger effect = higher value. The method, boiled down:
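Inhibition values reflect reduced growth of mutant yeast versus vehicle-treated controls following compound exposure; the mutations affect DNA damage repair.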

`O=C(O)c1cccc(Cl)c1-c1c(Cl)cccc1C(=O)O`: the growth inhibition was 4.65% in assay [1]; -0.95% in assay [2]; 17.8% in assay [3]; 11.8% in assay [4]; 17.3% in assay [5]; -8.45% in assay [6].

With `CC(O)(COS(=O)(=O)c1ccccc1)c1ccccc1` (stereo not drawn), the growth inhibition in assay [1] is -8.1%; in assay [2] it was 0.7%; in assay [3], -8.7%; in assay [4] it was -14%; in assay [5], 26.7%; in assay [6] it was -8.4%.

As for `O=C1c2cc(Cl)ccc2-c2ccc(Cl)cc21`, the growth inhibition is 2.75% in assay [1]; 2.85% in assay [2]; -4.85% in assay [3]; -11.8% in assay [4]; -1.2% in assay [5]; 1.05% in assay [6].

As for `CC1=CC(OC2CCCCO2)CC(C)(C)C1` (stereo not drawn), the growth inhibition was -5.2% in assay [1]; -3% in assay [2]; -11% in assay [3]; -16.4% in assay [4]; 0.05% in assay [5]; -5.15% in assay [6].

As to `CC(C)(C)OC(=O)N1CCCC1C(=O)NCCNc1ccc(NCCNC(=O)C2CCCN2C(=O)OC(C)(C)C)c2c1C(=O)c1ccccc1C2=O` (stereo not drawn), the growth inhibition in assay [1] is 13.8%; in assay [2], 13.4%; in assay [3], 21.4%; in assay [4], 52.4%; in assay [5], 2.35%; in assay [6] it was -25%.

Turning to `CC1CN(C(=O)OCC23COC4(C)CCC(C)(OC2)N34)CC(C)O1` (stereo not drawn), the growth inhibition is 2.6% in assay [1]; -18% in assay [2]; 6.9% in assay [3]; 13.4% in assay [4]; -0.7% in assay [5]; 5.75% in assay [6].

Take `CCCC1CCCC12CCc1ccccc1C2=O` (stereo not drawn): the growth inhibition in assay [1] is 15.3%; in assay [2], -6.15%; in assay [3], -11.1%; in assay [4], 10.1%; in assay [5] it was -5.8%; in assay [6] it was 1.15%.

Turning to `Oc1ccc(Cl)cc1/C=N/NC(=S)Nc1cccc2cccnc12`, the growth inhibition was 24.1% in assay [1]; 12.6% in assay [2]; 10.7% in assay [3]; 20.6% in assay [4]; 20.1% in assay [5]; 15.7% in assay [6].

As to `COC1C(O)CC(OC2C(C)OC(Oc3cc(O)c4c(O)c5c(cc4c3)C[C@@H]([C@H](OC)C(=O)[C@@H](O)[C@@H](C)O)[C@H](OC3CC(OC4CC(OC6CC(C)(O)C(O)C(C)O6)C(O)C(C)O4)C(O)C(C)O3)C5=O)CC2OC(C)=O)OC1C` (stereo partly drawn), the growth inhibition in assay [1] is -7.9%; in assay [2], -3.45%; in assay [3] it was -32.9%; in assay [4], 10%; in assay [5], 2.45%; in assay [6] it was 0.4%.

Take `Cc1ccccc1N=CC(C=O)[N+](=O)[O-]` (stereo not drawn): the growth inhibition in assay [1] was -1.65%; in assay [2] it was -9.8%; in assay [3] it was 0.95%; in assay [4] it was 4.1%; in assay [5], -4.7%; in assay [6], -5.65%.

Regarding `C=C1N(c2cc(OC)c(OC)c(OC)c2)C(=O)OC12CCCCC2`, the growth inhibition in assay [1] is -4.05%; in assay [2], 5.4%; in assay [3] it was 0.2%; in assay [4], 38.7%; in assay [5] it was -0.3%; in assay [6], 1.4%.

On to `O/N=C/c1cccc[n+]1Cc1ccccc1`, for which the growth inhibition in assay [1] was -4%; in assay [2] it was 6.3%; in assay [3] it was 0.95%; in assay [4], -23.9%; in assay [5], 4.85%; in assay [6], 1.25%.

As for `CCCSc1ccc2c3c(cccc13)C(=O)OC2=O`, the growth inhibition is 47.5% in assay [1]; 42.9% in assay [2]; 46% in assay [3]; 45.6% in assay [4]; 57.7% in assay [5]; 27.5% in assay [6].

Regarding `CC(=O)OC/C=C1/CC[C@H]2[C@@H]3CCC4=CC(=O)[C@H](C)C[C@]4(C)[C@H]3[C@@H](O)C[C@]12C`, the growth inhibition in assay [1] is -1.85%; in assay [2], -2%; in assay [3], 4.05%; in assay [4], 1.8%; in assay [5] it was -9.2%; in assay [6], -21.8%.

In the case of `CCCCCCC(NC(C)=O)C(=O)O` (stereo not drawn), the growth inhibition in assay [1] was 3.85%; in assay [2], -4.7%; in assay [3] it was 13.9%; in assay [4], 6.35%; in assay [5] it was 4.3%; in assay [6], 3.5%.

As to `COC(=O)c1nc(N)nc(C(=O)OC)c1C(=O)C(C)(C)C`, the growth inhibition is -11.1% in assay [1]; -10.8% in assay [2]; -25.9% in assay [3]; -23.6% in assay [4]; -41.6% in assay [5]; -28.8% in assay [6].

In the case of `NC(=O)CCC(N)=O`, the growth inhibition was 22.6% in assay [1]; 5.75% in assay [2]; 5.25% in assay [3]; -5.4% in assay [4]; 17.1% in assay [5]; 1.45% in assay [6].

Consider `NC(=O)c1cc([N+](=O)[O-])cnc1Sc1ncccn1`, for which the growth inhibition was 40.8% in assay [1]; 14.9% in assay [2]; 21.7% in assay [3]; 18.2% in assay [4]; 29.9% in assay [5]; 44.6% in assay [6].

As for `CN(C)c1ccc(C(=O)C2CCCCC2)cc1`, the growth inhibition is 29.1% in assay [1]; 7.5% in assay [2]; 13.6% in assay [3]; -4.8% in assay [4]; -5.2% in assay [5]; 21.8% in assay [6].

As to `COc1ccc(NC(=O)CSc2nnc(-c3ccc(NC(C)=O)cc3)o2)cc1`, the growth inhibition in assay [1] is 22.5%; in assay [2], 2.2%; in assay [3], 35.6%; in assay [4] it was 22.2%; in assay [5] it was 36%; in assay [6], 0.55%.

On to `C/C(CC(=O)c1ccccc1)=C1\C(=O)NN(c2ccccc2)C1=O`, for which the growth inhibition in assay [1] was 60.5%; in assay [2], 47.5%; in assay [3], 67.7%; in assay [4], 56.9%; in assay [5] it was 64.6%; in assay [6], 60.1%.

In the case of `CC(=O)[C@H]1[C@H](C)C[C@H]2[C@@H]3CCC4=CC(=O)CC[C@]4(C)[C@@]3(F)C(=O)C[C@@]21C`, the growth inhibition in assay [1] was -5.45%; in assay [2], 1.2%; in assay [3], -3.3%; in assay [4] it was -28.4%; in assay [5] it was 6%; in assay [6] it was 4%.

With `COC1(OC)C[C@H](C)[C@@]23O[C@]24c2cc(O)c5c(c2N[C@H]3C#C/C=C\C#C[C@]14O)C(=O)c1ccccc1C5=O`, the growth inhibition in assay [1] was 87.7% (active); in assay [2], 87.2% (active); in assay [3], 88.8% (active); in assay [4], 88% (active); in assay [5], 89.3% (active); in assay [6] it was 90.8% (active).

For `Nc1ccc(Cl)cc1Br`, the growth inhibition is 6.35% in assay [1]; 22.4% in assay [2]; -6.5% in assay [3]; 5.5% in assay [4]; -7.05% in assay [5]; 8.6% in assay [6].

As to `c1ccc(-c2c[s+]cc(-c3ccccc3)c2)cc1`, the growth inhibition was 98.7% (active) in assay [1]; 98.9% (active) in assay [2]; 99.2% (active) in assay [3]; 98.5% (active) in assay [4]; 78.2% (active) in assay [5]; 99.2% (active) in assay [6].

Regarding `CCCCCCCCCCCCCCCCCC[N+](C)(C)Cc1c(Cl)c(Cl)c(Cl)c(Cl)c1Cl`, the growth inhibition is 10.8% in assay [1]; 8.9% in assay [2]; 20.4% in assay [3]; -18.9% in assay [4]; 24.6% in assay [5]; 1.65% in assay [6].

In the case of `Cc1cccc(NC(=O)OCCOC(=O)Nc2cccc(C)n2)n1`, the growth inhibition is -15.1% in assay [1]; -11.6% in assay [2]; -19.4% in assay [3]; -9.25% in assay [4]; -11.1% in assay [5]; -1.15% in assay [6].

For `Cc1ccc(NC(=O)CSc2nnc(Cc3ccccc3)o2)c(C)c1`, the growth inhibition in assay [1] is -26.8%; in assay [2], -63.2%; in assay [3], -57.8%; in assay [4], -22.8%; in assay [5] it was -3.3%; in assay [6], -54.9%.

As for `O=C1C2CC3CC(C2)CC1C3`, the growth inhibition is 15.1% in assay [1]; -4.5% in assay [2]; 37% in assay [3]; 9.25% in assay [4]; 6.05% in assay [5]; 14.9% in assay [6].

Turning to `COC(=O)/C=C1\SC(OC)(N(C)c2ccccc2)N(C)C1=O` (stereo not drawn), the growth inhibition in assay [1] was -25.6%; in assay [2], 9.6%; in assay [3], 22.7%; in assay [4] it was -10.4%; in assay [5] it was -0.8%; in assay [6], 19.1%.

With `NC(=O)C(O)(c1ccc(Br)cc1)C(Cl)Cl` (stereo not drawn), the growth inhibition in assay [1] was 4.65%; in assay [2], 3.05%; in assay [3], -5.55%; in assay [4] it was 9.05%; in assay [5], 11.6%; in assay [6], 5.95%.

In the case of `O=C1C(Cl)N(c2ccccc2[N+](=O)[O-])C1c1c[nH]c2ccccc12` (stereo not drawn), the growth inhibition is -13.6% in assay [1]; -22.6% in assay [2]; 3.65% in assay [3]; -19.9% in assay [4]; -26.2% in assay [5]; -31.7% in assay [6].

As to `Cc1nc(C)c(C(=O)NNC(N)=S)cc1C(=O)NNC(N)=S`, the growth inhibition in assay [1] is -10.2%; in assay [2], -16.6%; in assay [3] it was 0.95%; in assay [4] it was -5.6%; in assay [5] it was -27.6%; in assay [6] it was -8.9%.

Consider `C[N+](C)(N)c1nc(N)c(C#N)c(C#N)c1C#N`, for which the growth inhibition in assay [1] was 13.6%; in assay [2] it was -18.7%; in assay [3], -10.9%; in assay [4], -24.4%; in assay [5] it was 5.1%; in assay [6] it was 13.8%.

Take `O=C1NC(=S)S/C1=C\c1ccc2c(c1)OCO2`: the growth inhibition in assay [1] is -22.1%; in assay [2], -21.3%; in assay [3], -4.8%; in assay [4], -2%; in assay [5], -8.05%; in assay [6] it was -7.55%.

For the molecule `C[N+](C)([O-])Cc1cccc(NC(=O)c2ccc(C(=O)Nc3cccc(C[N+](C)(C)[O-])c3)cc2)c1`, the growth inhibition in assay [1] was -4.3%; in assay [2], 1.25%; in assay [3], -8.2%; in assay [4] it was 1.3%; in assay [5], -12.8%; in assay [6], -7.95%.

Take `CC(C)(C)c1ccc(OCC(=O)O)cc1`: the growth inhibition in assay [1] was -17.3%; in assay [2], -12%; in assay [3], -7.2%; in assay [4] it was -17.4%; in assay [5], -8.4%; in assay [6], -6.6%.

Turning to `COc1cc(C)c(OC)c(C/C=C(\C)CC2=C(CC(C)(C)O)C(=O)[C@]3(C)CCC[C@]3(C)C2)c1`, the growth inhibition in assay [1] was 33.6%; in assay [2], 25.8%; in assay [3] it was 13.7%; in assay [4], 4.35%; in assay [5] it was 16.5%; in assay [6], 12.4%.
